# Compound activity from PubChem BioAssay.
# The list is not random: actives were taken first. Their share in the collection is about 1.7%.
# HEK293 tox: cytotoxicity counter-screen for GLP-1 receptor inverse agonists. AID 624418. HEK293 cAMP-luciferase reporter cells, luminescence, 24 h. Potency, µM (titrated, usually from 38.3 µM), for inactives: at the highest dose activity change, negative = inhibition, hits mostly inhibitors. hit rate 0.13% among 410,000;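 further: loss of luciferase light is scored as toxicity; on the % scale 0 is the no-effect control and ±100 the full control effect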
#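 Compound-treated cells are incubated 24 hr at 37 deg C under 5% CO2 after a 12 hour attachment period, then luciferase detection reagent is added and luminescence is measured following 12 min at room temperature; lowered signal indicates toxicity.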
# GLP-1R inv ag: GLP-1 receptor (human) inverse agonism | hit rate 1.6% among 410,000 | AID 624417 | HEK293 GLP-1R CRE-luciferase, luminescence, 24 h; GLP-1R form is constitutively active | Potency, µM (series often up to 38.3 µM), for the others: top-dose activity change, negative = inhibition, most hits filed as inhibitors; further: on the % scale 0 is the no-effect control and ±100 the full control effect; nearly all actives have a fitted effect of over 55% in size
#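 Inverse agonists were sought by their lowering of basal cAMP reporter luciferase output in HEK293 cells stably carrying constitutively active human GLP-1R, after 24 h compound treatment.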
# GLP-1R agonist: activates the human GLP-1 receptor. HEK293 GLP-1R CRE-luciferase, luminescence, 4-6 h; cells express a hypersensitive GLP-1R form. Potency, µM (top dose mostly 45.6 µM), for the others: top-dose activation, usual class: activators. hit rate 0.007% among 380,000; further: % of control where 0% means no effect
# PTHR1 ag: agonists of human PTHR1 parathyroid hormone receptor. Q03431. hit rate 0.075% among 410,000. Potency, µM (doses to about 115 µM), inactives show at the highest dose activation, actives largely listed as activators. HEK293 GP2 PTHR1 cells, GloSensor cAMP luminescence, 1 h; further: nearly all actives have a fitted effect of over 55% in size
# Target sequence (Q03431 whole entry, looked up): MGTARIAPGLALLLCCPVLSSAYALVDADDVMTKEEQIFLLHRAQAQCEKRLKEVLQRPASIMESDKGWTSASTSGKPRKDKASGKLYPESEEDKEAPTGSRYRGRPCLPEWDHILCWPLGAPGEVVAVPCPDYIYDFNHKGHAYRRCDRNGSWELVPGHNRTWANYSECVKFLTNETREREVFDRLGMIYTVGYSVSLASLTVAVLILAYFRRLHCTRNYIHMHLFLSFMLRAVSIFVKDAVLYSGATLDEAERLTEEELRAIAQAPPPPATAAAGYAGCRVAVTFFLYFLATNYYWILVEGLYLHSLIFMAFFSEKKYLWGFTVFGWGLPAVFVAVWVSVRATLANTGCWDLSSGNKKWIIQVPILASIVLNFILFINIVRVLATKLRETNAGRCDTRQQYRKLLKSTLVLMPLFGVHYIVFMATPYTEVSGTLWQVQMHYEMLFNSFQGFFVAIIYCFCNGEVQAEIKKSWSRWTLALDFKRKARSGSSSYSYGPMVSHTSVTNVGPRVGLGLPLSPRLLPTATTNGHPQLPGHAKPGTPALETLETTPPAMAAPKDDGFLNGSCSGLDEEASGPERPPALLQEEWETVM
#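 HEK-293-derived GP2 cells expressing PTHR1 and a GloSensor cAMP reporter, 3,000/well, plated overnight, given luciferin plus IBMX (each 0.5 mM as added) for 1 h at 37 °C, then compound for 1 h at 37 °C. Luminescence was read after 15 min at room temperature.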
# * = called active by the depositor; i = inactive; u = inconclusive; x = not tested or not shown; [ ] = remark or other dose. The call rests on the fitted dose curve; in most records, active means well fitted curve in the direction sought with a large enough effect; inconclusive means small, poorly fitted or top-dose-only effect, or another doubt; inactive means no such curve, though single readings can be large; an effect the other way counts as inactive or inconclusive. Potency means the concentration at half of the fitted maximal effect.
SMILES,HEK293 tox,GLP-1R inv ag,GLP-1R agonist,PTHR1 ag
O=C(c1ccc(Cl)c(S(=O)(=O)N2CCc3ccccc32)c1)N1CCN(c2ccccc2O)CC1,-9%,u,-14%,-35%
CCN(CC)S(=O)(=O)c1cccc(C(=O)Nc2nc3cc4c(cc3s2)OCCO4)c1,-29%,11µM*,-10%,-30%[57.5 µM]
CC(=O)Nc1ccc(NC(=O)CC(C)n2ccc(C)n2)cc1 (centres undefined),0%,-3%,x,i
CC1(C)SC(=S)N(NC(=O)Nc2cccc3ccccc23)C1N(O)C(=O)Nc1ccccc1 (centres undefined),-22%,11µM*,-12%,i
Cc1ccc(C(CNS(=O)(=O)c2ccc(Br)cc2)N2CCN(C)CC2)cc1 (centres undefined),-10%,7.9µM*,-1%,-3%
Nc1nc(N)c2cc(Sc3ccc4ccccc4c3)ccc2n1,u,10µM*,-8%,-34%
CCC(=O)N1CCc2cc(CNC(=O)c3ccccc3C)ccc21,3%,11%,x,i
CCN(CC)CCC#CC(O)(c1ccccc1)c1ccccc1,-12%,u,-2%,i
Cc1ccc(-c2cn3nc(N4CCCC(C(=O)Nc5ccc(F)cc5)C4)sc3n2)cc1 (centres undefined),-7%,u,x,-22%
Cc1ncsc1C(=O)N1N=C2/C(=C/c3ccccc3)CCCC2C1c1ccccc1 (centres undefined),-13%,4µM*,-2%,-28%
CCS(=O)(=O)N1CC(=O)N(c2ccc(Cl)cc2)C(C)(C(=O)NC2CCCCC2)C1 (centres undefined),2%,3%,x,i
NCCSc1c(-c2ccc(F)cc2)[nH]c2ccccc12,-21%,10µM*,-6%,-18%
C/C(=N\NC(=O)c1ccccc1)c1ccccc1Br,5µM*,u,9%,i
COc1ccc(NC(=O)C2(C)Cc3c(-c4ccc(NC(C)=O)cc4)ccnc3O2)cn1 (centres undefined),-24%,-8%,-5%,-23%
Cc1ccc(S(=O)(=O)N(CCC(=O)NCc2ccccc2F)c2ccccc2)cc1,0%,u,10%,-27%
Cc1cc2c(cc1C)CSC(c1ccccc1OC(=O)C(C)C)SC2,-15%,10µM*,1%,-14%
CCOC(=O)c1cc(-c2ccccc2)n(CC(=O)NCc2ccccc2OC)c1C,2%,-13%,x,i
O=C(c1cn(-c2ccccc2)nc1-c1cccs1)N(CCO)Cc1ccccc1,-8%,11µM*,17%,i
CCOc1ccc(NC(=O)CN2C(=O)C3(SCC(=O)N3c3ccc(F)cc3)c3ccccc32)cc1 (centres undefined),-11%,-17%,-4%,-13%
Cc1ccc(NC(=O)N2CCN(c3ccc(Cl)c(Cl)c3)CC2)cc1,-8%,u,x,-90%
O=C(Nc1ccc(F)c(F)c1)c1ccc(F)c(S(=O)(=O)N2CCC3(CC2)OCCO3)c1,-11%,3.5µM*,-1%,-42%
Cc1ccccc1CNC(=O)c1oc2c(c1C)-c1nn(Cc3ccc(Cl)cc3)cc1CC2,1%,10µM*,x,-30%
CCN(c1ccccc1)S(=O)(=O)c1cc(C(=O)NCC(c2ccc(OC)cc2)N(C)C)ccc1C (centres undefined),-7%,11µM*,1%,-27%
Cc1cc(-c2nnc(SCC(=O)N3C(C)CCCC3C)o2)no1 (centres undefined),10%,16%,-9%,i
O=C(N/C(=C\c1ccccc1)C(=O)N1CCOCC1)c1ccc(Br)o1,18%,-29%,9%,i
SMILES,HEK293 tox,GLP-1R inv ag,GLP-1R agonist,PTHR1 ag
O=C(O)CCn1cc(/C=C\C(=O)c2ccc(Cl)cc2)c(-c2cccc(Br)c2)n1,4%,13µM*,-1%,-28%
CCc1ccc2[nH]c(=O)c(CN(Cc3ccccc3)C(=O)Nc3ccccc3OC)cc2c1,u,3.5µM*,11%,i
COc1ccc(N(CC(=O)N2CCN(c3ccc(Cl)cc3)CC2)S(=O)(=O)c2c(C)n[nH]c2C)cc1,-11%,11µM*,13%,-10%
O=C(NCC(c1ccco1)N1CCc2ccccc21)c1cccc([N+](=O)[O-])c1 (centres undefined),-5%,10µM*,23%,i
CN(c1ccccc1)S(=O)(=O)c1ccc(NC(=O)c2ccccc2)cc1,0%,10µM*,1%,-49%
CCN1CCN(c2cc(C)c3cc(NC(=S)NCCN(C)C)ccc3n2)CC1,u,3.5µM*,-3%,i
CCN(C(=O)c1ccc(C(C)(C)C)cc1)c1nnc(Cn2nnc3ccccc32)s1,-17%,5µM*,-2%,-11%
COc1ccccc1CNC(=O)CCCCn1c(=O)c2ccccc2n(CC(=O)Nc2c(C)cc(C)cc2C)c1=O,-5%,9%,-3%,-3%
O=C1NN=C(c2ccccc2)CC1c1ccc(Cl)cc1Cl (centres undefined),-7%,7.9µM*,12%,i
Cc1cc(CC(=O)O)c(C)n1-c1ccc(Cl)cc1,x,x,8%,x
COc1ccc(NC(=O)c2ccc(OC(=S)N(C)c3ccc(OC)cc3)cc2)cc1,-25%,-26%,0%,-10%[57.5 µM]
COc1ccc(S(=O)(=O)N2CC3CCCN3c3ccc(C(F)(F)F)cc32)cc1 (centres undefined),-2%,-15%,-6%,-71%
CNC(=S)N=Nc1c(O)[nH]c2ccccc12,11µM*,-3%,2%,i
COC(=O)c1[nH]c2ccccc2c1NC(=O)CN1CCN(c2cccc(OC)c2)C(C)C1 (centres undefined),-18%,10µM*,7%,i
O=c1c2sc(-c3ccccc3)cc2nc2n1CCC2,2%,5µM*,-18%,-20%
CCCCNC(=S)Nc1ccc2nc(N3CCN(CC)CC3)cc(C)c2c1,u,u,29%,i
CCOc1ccc2nc(NC(=O)c3ccccc3)sc2c1,1%,u,x,-32%
CCc1nc2ccccc2n1CCCCOc1ccc(Cl)cc1,24%,u,x,i
C=CCn1c(SCC(=O)Nc2c(C)n(C)n(-c3ccccc3)c2=O)nc2sc(C)c(-c3ccccc3)c2c1=O,-3%,3.2µM*,4%,-15%[57.5 µM]
CCN1CCN(c2cc(C)c3cc(NC(=S)NCCCN4CCc5ccccc5C4)ccc3n2)CC1,u,u,18%,i
C/C(=N\NC(=S)NCc1ccccc1)c1ccc2ccccc2c1,2.8µM*,u,5%,-31%
COc1ccc(C(c2nnnn2C2CCCC2)N2CCC(C)CC2)c(OC)c1 (centres undefined),-7%,10µM*,6%,-29%
